The supplement of paper PMC3334620
Over roughly 33,000 sequences, “E-score (-0.5 to 0.5)” has its median near -0.017; the highest 2% begin near 0.3. Many of the other results were omitted from the sample, so the highest values are more common in it than they were.

biological target: T1, Sut1 (UniProt P53032); assay: PBM E-score (8-mer binding enrichment) (E-score (-0.5 to 0.5)); higher = stronger / more preferred TF binding; details: protein concentration: 200 nM; construct: GST-full length
T1 sequence: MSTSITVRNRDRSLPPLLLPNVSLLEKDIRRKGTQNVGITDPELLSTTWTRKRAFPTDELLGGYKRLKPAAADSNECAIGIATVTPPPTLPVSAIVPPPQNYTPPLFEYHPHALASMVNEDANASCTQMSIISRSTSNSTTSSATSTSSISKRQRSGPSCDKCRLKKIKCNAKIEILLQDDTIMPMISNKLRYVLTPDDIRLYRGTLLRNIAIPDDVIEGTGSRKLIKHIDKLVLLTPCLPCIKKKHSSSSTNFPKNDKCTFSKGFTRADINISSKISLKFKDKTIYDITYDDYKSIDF
Protocol: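 Universal 'all 10-mer' protein binding microarrays (Agilent AMADID 015681) probed with GST-tagged S. cerevisiae TFs (full-length or DBD) made by in vitro transcription/translation (PURExpress), about 100-200 nM. Bound TF was detected with fluorescent anti-GST. Each ungapped 8-mer (which stands for itself and its reverse complement) is scored by the PBM enrichment score (E-score), a modified Wilcoxon-Mann-Whitney statistic from -0.5 to +0.5, computed with the Universal PBM Analysis Suite. Scale: above 0.35 generally sequence-specific binding.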

Sequence	PBM E-score
AGTAATTG	0.0745
ACCAGCTG	-0.203
CAAAGAAA	0.115
AGCCTACG	-0.109
CGCTCCCA	-0.0881
GTCCGAAC	0.397
AATATTAA	0.263
ATTCTATA	0.16
CACAGCAC	-0.205
AGAGGGGG	-0.322
CTCCGCTC	0.295
GCATCGGA	0.348
ATTCCGTG	0.273
CGAGTCCC	0.014
ACCCCGGC	0.183
ATCTCCGA	0.477
CTCTCGGA	0.32
GATTCGGC	0.0544
ATTGCTGA	-0.0342
GGACGGAC	0.285
ATTTCGGC	0.0959
ATTAACAA	0.199

Sequence	PBM E-score
ACCTTGAC	-0.143
AAATAAAA	0.234
ATGAGTCG	-0.157
CCAAGACC	-0.261
ATCGCAAA	0.0837
ATCCGGAA	0.303
ACCGCAAT	0.1
AGTCCTAT	0.0983
CGGAGTCC	0.486
GAAACGGA	0.284
AACCCGTA	-0.0786
ATAAAATA	0.323
AACTCCCC	-0.0339
GTCCGCGA	0.347
ATCTCGGG	0.0127
CCTTCGCA	-0.178
CTTGTATA	0.166
GAAACGCA	0.026
GTGCCGAA	0.0728
AATTTATA	0.276
TCTGGTAA	-0.0251
CTACCAAC	0.0725

Sequence	PBM E-score
CCCCGGTA	0.0227
ATCATACG	0.157
CGGACTAC	0.464
CGGACAAG	0.22
CGTTCACA	0.0405
CAACCGGC	-0.0694
GATCGGGC	-0.0436
GAAACTAA	0.00617
CTGACCTC	-0.121
ATCCGAGA	0.198
TAACTTAA	0.246
ATCGGAGA	0.416
ATCTCCCA	-0.155
CGAGTAGA	-0.0364
TCGTTCCA	-0.0676
ATTTGCAG	0.0722
CCACTTTA	0.0316
GTTAATAA	0.319
ACTCTCCG	0.27
AAGGCCAG	-0.00339
CATCGGCG	-0.137
ACAAACAC	0.185

Sequence	PBM E-score
CAATATAC	0.144
CTATATAG	0.0328
ACAAATAG	0.113
CATACTCA	-0.0521
GTTTAAAA	0.19
GTTATAAA	0.303
AATACTCC	0.199
GAACTGTC	0.00324
GGAGTTAA	0.337
ATTACTGA	0.037
CCTACTAC	-0.0856
CCCCGACA	0.0397
GAATATTA	0.255
GCCGAACA	0.126
CGGAGTAG	0.49
AGTATAAA	0.302
GCTCGGCC	-0.204
TGTCCAAA	0.124
GTTCGGAA	0.289
CAGGCTCA	-0.214
